Values joined by “and” are separate entries in the source; they are usually repeats but may differ in a detail not shown here. Equal values may be shown once. Inconclusive results are not listed. Active and inactive are the calls of the source. Unless noted, calls follow the shape of the dose curve; as a rule, active = well fitted curve in the direction sought with a large enough effect; inconclusive = small, poorly fitted or top-dose-only effect, or another doubt; inactive = no such curve, though single readings can be large; an effect the other way counts as inactive or inconclusive.

Assay [1] deals with Cytochrome P450 3A4 (Homo sapiens) (UniProt P08684). In words: qHTS Assay for Inhibitors and Substrates of Cytochrome P450 3A4 (AID 884). Also: nearly all actives have a fitted effect of over 50% in size. Also: potency is read from the fitted curve at half-maximal effect. As to activity change, negative = inhibition: % is scaled to controls: 0 for no effect and ±100 for the full control effect. An outline of the steps: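 20 nM human CYP3A4 with 25 uM Luciferin-PPXE (at KM) in 200 mM KPO4, preincubated 10 min with compound; NADPH regeneration started a 60 min RT reaction. Luciferin detected by luminescence, normalized to 57 uM ketoconazole as full inhibition.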
Sequence of Cytochrome P450 3A4 (Homo sapiens) (P08684 whole entry, looked up): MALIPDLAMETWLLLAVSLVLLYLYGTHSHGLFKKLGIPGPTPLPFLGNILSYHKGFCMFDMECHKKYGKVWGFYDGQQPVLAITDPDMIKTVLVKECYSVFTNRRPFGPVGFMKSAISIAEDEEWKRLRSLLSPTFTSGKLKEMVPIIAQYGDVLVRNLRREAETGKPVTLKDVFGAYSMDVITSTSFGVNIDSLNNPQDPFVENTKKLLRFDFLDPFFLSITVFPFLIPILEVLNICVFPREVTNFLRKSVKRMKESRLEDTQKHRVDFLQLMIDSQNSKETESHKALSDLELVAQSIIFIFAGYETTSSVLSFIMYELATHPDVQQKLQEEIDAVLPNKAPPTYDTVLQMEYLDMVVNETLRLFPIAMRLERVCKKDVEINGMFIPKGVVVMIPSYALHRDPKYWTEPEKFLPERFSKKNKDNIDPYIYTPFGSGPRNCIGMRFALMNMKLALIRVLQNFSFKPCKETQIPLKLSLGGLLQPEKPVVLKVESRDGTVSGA
On the technique in general: In qHTS, concentration-response curves come from the screen itself.

Assay [2] is described as follows: Confirmation and Secondary Assay for Modulators of Hemoglobin Beta Chain Splicing at IVS2 654 locus (AID 910).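 Also: HeLa cells stably carrying EGFP split by mutant beta-globin IVS2-654 intron; per-well total GFP intensity by laser scanning cytometry after 2-day treatment; % of control where 0% means no effect.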 An outline of the steps:
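Readout: per-well total peak green fluorescence (488 nm ex, 500–520 nm em) from objects 5–250 µm, reflecting correct splicing of an EGFP-654 reporter. Compounds were applied for 2 days at 37 °C to overnight-plated HeLa EGFP-654 cells; controls were DMSO and 500 nM IVS2-654 PNA.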

The nature of assay [3]: Confirmation and Secondary Assay for Modulators of Hemoglobin Beta Chain Splicing at IVS2 705 locus (AID 930).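 Also: HeLa cells stably expressing the EGFP-705 splicing reporter; GFP fluorescence per well restored by corrected splicing of the IVS2-705 intron in EGFP; % of control where 0% means no effect.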 An outline of the steps:
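HeLa EGFP-705 reporter; 500 cells/well, o/n 37C 5% CO2; cpd 2 d; 488 ex/500-520 em laser scan; total peak GFP intensity/well. Ref: 500 nM […] antisense PNA.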

The nature of assay [4]: qHTS Assay for Lipid Storage Modulators (AID 1519; calls by dose curve; as to activity change, negative = inhibition: % is scaled to controls: 0 for no effect and ±100 for the full control effect). Conditions: Drosophila S3 cells, BODIPY lipid droplet/cell ratio, laser cytometry, cells loaded with oleic acid; for activity change, negative = inhibition: at 57.5 µM (top of the series). An outline of the steps: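 Cells seeded at 5,000 per well were treated with compounds over a concentration series and loaded with oleic acid (400 uM, as added). Lipid droplet fluorescence (488 nm excitation, 500-530 nm channel) was read by laser-scanning cytometry and normalized to 20 uM Triacsin C.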

Assay [5] concerns the target Ubiquitin carboxyl-terminal hydrolase 1 (Homo sapiens) (UniProt O94782). Description: Inhibitors of USP1/UAF1: Pilot qHTS (AID 504865).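 Also: rhodamine fluorescence freed from ubiquitin-rhodamine substrate followed over time; top concentration of the series differs between compounds; % is scaled to controls: 0 for no effect and ±100 for the full control effect; nearly all actives have a fitted effect of over 35% in size.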 An outline of the steps:
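In 50mM HEPES pH 7.8 containing 0.5mM EDTA, 1mM TCEP, 0.1 mg/ml BSA and 0.01% Tween-20, 1nM USP1/UAF1 is exposed to compound for 15 min, then Ub-Rho (150nM final) is added and fluorescence is read over time.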

Assay [6] has as its target Cytochrome P450 3A4 (Homo sapiens) (UniProt P08684). In words: qHTS Assay for Activators of Cytochrome P450 3A4 (AID 885). Also: nearly all actives have a fitted effect of over 65% in size. An outline of the steps: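 Steps: enzyme/substrate mix dispensed; compound added, 10 min RT; NADPH regeneration solution added, 60 min RT; luciferin detection buffer stops reaction; 20 min later luminescence measured.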
[7] abbreviates: measured here: cell count channel max response.
[8] abbreviates: measured here: lipid channel max response.

Sequence of Ubiquitin carboxyl-terminal hydrolase 1 (Homo sapiens) (O94782 whole entry, looked up): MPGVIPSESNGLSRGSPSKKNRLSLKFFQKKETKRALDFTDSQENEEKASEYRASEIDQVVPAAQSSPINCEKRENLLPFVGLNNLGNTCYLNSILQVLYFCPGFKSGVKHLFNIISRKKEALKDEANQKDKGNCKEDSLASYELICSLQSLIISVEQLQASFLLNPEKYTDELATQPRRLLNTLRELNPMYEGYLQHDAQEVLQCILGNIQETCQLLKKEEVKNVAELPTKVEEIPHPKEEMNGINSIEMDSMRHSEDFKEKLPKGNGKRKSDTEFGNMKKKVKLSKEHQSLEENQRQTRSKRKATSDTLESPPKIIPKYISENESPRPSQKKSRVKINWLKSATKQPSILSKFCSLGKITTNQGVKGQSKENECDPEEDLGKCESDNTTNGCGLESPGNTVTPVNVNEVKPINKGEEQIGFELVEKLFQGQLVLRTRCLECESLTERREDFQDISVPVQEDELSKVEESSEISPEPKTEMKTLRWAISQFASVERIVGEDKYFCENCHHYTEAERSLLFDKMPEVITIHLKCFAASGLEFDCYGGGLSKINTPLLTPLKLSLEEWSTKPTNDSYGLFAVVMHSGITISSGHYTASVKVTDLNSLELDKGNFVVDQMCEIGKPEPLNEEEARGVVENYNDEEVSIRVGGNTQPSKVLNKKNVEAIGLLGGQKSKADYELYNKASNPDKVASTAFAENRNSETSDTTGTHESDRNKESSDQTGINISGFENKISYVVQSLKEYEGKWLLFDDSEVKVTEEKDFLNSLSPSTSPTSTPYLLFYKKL

Regarding `COC1=CC23CCCN2CCc2cc4c(cc2C3C1O)OCO4` (centres undefined), the Potency in assay [1] was 31.6 µM (active). The Potency result in assay [2], in assay [3] and in assay [5] was “inactive” throughout. For the same molecule, the activity change, negative = inhibition in assay [4] was 15.3% (inactive). Besides, the max response in assay [4] (setting [7]) turned out to be 26.5%; in assay [4] (setting [8]) it was 52.2%.

In the case of `CC1C(=O)OC2CCN3CC=C(COC(=O)[C@](C)(O)[C@]1(C)O)C23` (some centres undefined), the Potency entry in assay [1], in assay [2], in assay [3] and in assay [5] was “inactive” in each case. Moreover, in assay [4], the activity change, negative = inhibition is 5.81% (inactive). Besides, the results for the max response in assay [4] (setting [7]) and in assay [4] (setting [8]) were -2.74% and 4.32%, respectively.

Regarding `CC(=O)O.CC(=O)O.[Cd]`, the Potency result in assay [1], in assay [2], in assay [3] and in assay [5] was “inactive” throughout. For the same molecule, the activity change, negative = inhibition in assay [4] is 4.11% (inactive). The max response in assay [4] (setting [7]) was found to be 7.92%; in assay [4] (setting [8]), 9.61%.

Turning to `CC(=O)OC1C(=O)[C@]2(C)C(O)CC3OC[C@]3(OC(C)=O)C2[C@@H](OC(=O)c2ccccc2)[C@]2(O)CC(O)C(C)=C1C2(C)C` (some centres undefined), the Potency result in assay [1], in assay [2], in assay [3] and in assay [5] was “inactive” in each case. For the same molecule, in assay [4], the activity change, negative = inhibition was 0.522% (inactive). Further, the max response in assay [4] (setting [7]) stood at 3.27%; in assay [4] (setting [8]), 6.64%.

In the case of `COc1ccc(/C=C/c2cc(O)cc(O)c2)cc1`, the Potency entry in assay [1], in assay [2], in assay [3] and in assay [5] was “inactive” in each case. For the same molecule, the activity change, negative = inhibition in assay [4] is 4.7% (inactive). Moreover, the max response in assay [4] (setting [7]) came out at 1.7%; in assay [4] (setting [8]) it was 6.07%.

For `CC(=O)OC1CC(OC(C)=O)[C@]2(C)C(CC(OC(C)=O)[C@]3(C)C2CC[C@@]2(C)C(c4ccoc4)C[C@H]4O[C@]432)C1(C)C` (some centres undefined), the Potency entry in assay [1], in assay [2], in assay [3] and in assay [5] was “inactive” in each case. The activity change, negative = inhibition in assay [4] is 6.91% (inactive). For the same molecule, the values for the max response in assay [4] (setting [7]) and in assay [4] (setting [8]) were 9.38% and 19.4%, respectively.

As to `Cc1cc(OC(=O)N2CCCCC2)c(C(C)C)cc1[N+](C)(C)C`, the Potency entry in assay [1], in assay [2], in assay [3] and in assay [5] was “inactive” each time. Besides, the activity change, negative = inhibition in assay [4] was 8.28% (inactive). The max response was 17.5% in assay [4] (setting [7]) and 31.1% in assay [4] (setting [8]).

`CC(C)CC(CN)CC(=O)O` (centres undefined): the Potency entry in assay [1], in assay [2], in assay [3] and in assay [5] was “inactive” throughout. In assay [4], the activity change, negative = inhibition is 8.71% (inactive). Besides, the max response in assay [4] (setting [7]) stood at 14.3%; in assay [4] (setting [8]), 26.2%.

As to `C[C@@]12CCC(Cl)C[C@H]1CCC1C2CC[C@]2(C)C(=O)CCC12` (some centres undefined), the Potency result in assay [1], in assay [2], in assay [3] and in assay [5] was “inactive” throughout. Further, the activity change, negative = inhibition in assay [4] was 8.24% (inactive). The max response in assay [4] (setting [7]) stood at 9.07%; in assay [4] (setting [8]), 21.6%.

As to `COC1CC(OC2CC[C@@]3(C=O)C4CC[C@]5(C)C(C6=CC(=O)OC6)CC[C@@]5(O)C4CC[C@]3(O)C2)OC(C)C1O` (some centres undefined), the Potency entry in assay [2], in assay [3] and in assay [5] was “inactive” throughout. For the same molecule, the activity change, negative = inhibition in assay [4] was 0.995% (inactive). For the same molecule, the values for the max response in assay [4] (setting [7]) and in assay [4] (setting [8]) were 18.6% and 20.5%, respectively.

Take `CC(C)c1cc2c(c(O)c1O)[C@]1(C(=O)O)CCCC(C)(C)C1CC2` (some centres undefined): the Potency in assay [1] is 0.316 µM (active). The Potency entry in assay [6], in assay [2], in assay [3] and in assay [5] was “inactive” in each case. For the same molecule, the activity change, negative = inhibition in assay [4] is 4.21% (inactive). Further, the max response was -11.1% in assay [4] (setting [7]) and -4.62% in assay [4] (setting [8]).

As for `CC(N)C(O)c1ccc(O)c(O)c1` (centres undefined), the Potency result in assay [1], in assay [2], in assay [3] and in assay [5] was “inactive” throughout. Also, the activity change, negative = inhibition in assay [4] was 9.23% (inactive) and 2.97% (inactive). Besides, the max response was 10.7% and 5.9% in assay [4] (setting [7]); 23.4% and 5.16% in assay [4] (setting [8]).

As to `CC(C)(C#N)O[C@H]1OC(CO)C(O)C(O)C1O` (some centres undefined), the Potency entry in assay [1], in assay [2], in assay [3] and in assay [5] was “inactive” each time. For the same molecule, the activity change, negative = inhibition in assay [4] is 4.98% (inactive). The max response in assay [4] (setting [7]) amounted to 13.6%; in assay [4] (setting [8]), 22.9%.

As to `COc1cc2c(cc1OC)[C@@H]1C(=O)c3ccc(O)c(CC=C(C)C)c3OC1CO2` (some centres undefined), the Potency entry in assay [1], in assay [2], in assay [3] and in assay [5] was “inactive” throughout. Moreover, the activity change, negative = inhibition in assay [4] is 7.74% (inactive). Further, the values for the max response in assay [4] (setting [7]) and in assay [4] (setting [8]) were 14.6% and 25.6%, respectively.

`CN1C2CC3CC1C(O3)C2O` (centres undefined): the Potency result in assay [1], in assay [2], in assay [3] and in assay [5] was “inactive” throughout. For the same molecule, the activity change, negative = inhibition in assay [4] was 1.96% (inactive). For the same molecule, the results for the max response in assay [4] (setting [7]) and in assay [4] (setting [8]) were -4.71% and -5.52%, respectively.

Turning to `COC[C@]12CN(C=O)C3C4C(OC)C1[C@@]3(C1CC3(O)C(OC)C(O)C4(OC(C)=O)C1C3OC(=O)c1ccccc1)[C@@H](OC)CC2O` (some centres undefined), the Potency result in assay [1], in assay [2], in assay [3] and in assay [5] was “inactive” in each case. Besides, the activity change, negative = inhibition in assay [4] is -0.123% (inactive). In addition, the values for the max response in assay [4] (setting [7]) and in assay [4] (setting [8]) were -6.49% and -7.99%, respectively.

Turning to `C/C=C(\C)C(=O)OC1CC(OC(C)=O)[C@@]2(C(=O)OC)COC3C2[C@@]12CO[C@](O)(C(=O)OC)C2[C@](C)(C12OC1(C)C1CC2OC2OC=C[C@]21O)C3O` (some centres undefined), the Potency in assay [1] is 12.6 µM (active). The Potency result in assay [6], in assay [2], in assay [3] and in assay [5] was “inactive” each time. Moreover, in assay [4], the activity change, negative = inhibition was -3.34% (inactive). The max response in assay [4] (setting [7]) is -9.57%; in assay [4] (setting [8]), -10.6%.

For the molecule `CCC1CN2CCC1CC2C(O)c1ccnc2ccc(OC)cc12` (centres undefined), the Potency entry in assay [1], in assay [2], in assay [3] and in assay [5] was “inactive” throughout. For the same molecule, the activity change, negative = inhibition in assay [4] is 6.54% (inactive). In addition, the max response is 2.56% in assay [4] (setting [7]) and 12.3% in assay [4] (setting [8]).

On to `C[C@@]12CC(c3ccoc3)OC(=O)C1CC[C@@]1(C)C2C2C=C[C@@]1(O)C(=O)O2` (some centres undefined), for which the Potency entry in assay [1], in assay [2], in assay [3] and in assay [5] was “inactive” each time. In addition, the activity change, negative = inhibition in assay [4] is 2.16% (inactive). The max response amounted to 24.2% in assay [4] (setting [7]) and 26.2% in assay [4] (setting [8]).

Consider `COc1cc(C2c3cc4c(c(O)c3CC3COC(=O)C32)OCO4)cc(OC)c1OC` (centres undefined), for which, in assay [1], the Potency was 1 µM (active). Further, the Potency entry in assay [6], in assay [2], in assay [3] and in assay [5] was “inactive” throughout. For the same molecule, the activity change, negative = inhibition in assay [4] was 3.6% (inactive). Besides, the max response worked out at 11.9% in assay [4] (setting [7]) and 14.5% in assay [4] (setting [8]).

Take `CC(=O)OC1CCC23C(=O)OC45CCC(C6=CC(=O)OC6)C4(C)CCC2C5CCC3(O)C1` (centres undefined): the Potency result in assay [1], in assay [2], in assay [3] and in assay [5] was “inactive” in each case. Besides, the activity change, negative = inhibition in assay [4] is -4.87% (inactive). Besides, the results for the max response in assay [4] (setting [7]) and in assay [4] (setting [8]) were 6.6% and 2.69%, respectively.

With `CNC(=O)O/N=C(/C)SC`, the Potency result in assay [1], in assay [2], in assay [3] and in assay [5] was “inactive” in each case. The activity change, negative = inhibition in assay [4] was 3.26% (inactive). In addition, the max response in assay [4] (setting [7]) is 16.3%; in assay [4] (setting [8]) it was 20.1%.

Regarding `COc1cc(C2c3cc4c(cc3C(O)C3COC(=O)C23)OCO4)cc(OC)c1O` (centres undefined), the Potency in assay [1] is 6.31 µM (active). Also, the Potency result in assay [6], in assay [2], in assay [3] and in assay [5] was “inactive” throughout. In assay [4], the activity change, negative = inhibition is 7.14% (inactive). For the same molecule, the max response in assay [4] (setting [7]) is -1.69%; in assay [4] (setting [8]), 6.73%.
